# Data reported in PubChem BioAssay (NCATS).
# Values joined by “and” are separate entries in the source; they are usually repeats but may differ in a detail not shown here. Equal entries are not always repeated. Results filed as inconclusive are left out. A call without a number means that no potency is given here. Where a structure was tested more than once in an assay, its records may differ in their call. Active and inactive are the calls of the source. Unless noted, calls come from the whole dose curve; as a rule, active = well fitted curve in the direction sought with a large enough effect; inconclusive = small, poorly fitted or top-dose-only effect, or another doubt; inactive = no such curve, though single readings can be large; an effect the other way counts as inactive or inconclusive.
# Assays:
# [1] = Cellular Toxicity (caspase-3) HepG2 (AID 654);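 note: cells exposed to compound for 16 hours before reading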
# Summary of the method: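 HepG2 cells (1500/well) in complete medium were treated with compounds for 16 hr at 37 °C. Caspase-3/7 activity was then read as luminescence from peptide-aminoluciferin cleavage. AC50 came from Hill fits, normalized to DMSO and 100 uM tamoxifen.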
# [2] = Cellular Toxicity (caspase-3) NIH 3T3 (AID 666)
# Summary of the method: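 Mouse NIH 3T3 fibroblasts (1000 cells/well) were treated with compound for 16 hr at 37°C in complete medium; caspase-3/7 activity was read by Caspase-Glo luminescence. Normalized to DMSO and 100 uM tamoxifen; AC50 from Hill fits.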
# [3] = Cell Viability - LYMP2-013 (AID 970); note: nearly all actives have a fitted effect of over 55% in size
# Summary of the method: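 Human lymphoblastoid cells, 2500/well, were preincubated 5 hr at 37 C, then treated with compounds for 24 hr at 37 C in complete medium. Intracellular ATP was read by CellTiter-Glo luminescence; AC50 from Hill-equation fits of concentration-response data.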
# [4] = Cell Viability - LYMP2-024 (AID 988); note: nearly all actives have a fitted effect of over 60% in size
# Summary of the method: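 Human lymphoblastoid cells (2500/well) in complete medium were preincubated 5 hr at 37 C, then exposed to compounds for 24 hr at 37 C. Intracellular ATP was read by CellTiter-Glo luminescence; AC50 from Hill-equation fits of concentration-response data.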
# [5] = molecular target: Glucocorticoid receptor (Homo sapiens) (UniProt P04150); assay: qHTS assay for small molecule agonists of glucocorticoid receptor signaling (AID 588532; active = well fitted curve in the direction sought with a large enough effect in the signal ratio, with a control signal flat; the % refers to the signal ratio); details: HeLa MMTV-bla, beta-lactamase ratio, agonist, 18 h; stronger effect = higher value; percent of dexamethasone control, DMSO zero
# Summary of the method: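 Agonist-mode qHTS: GRE-driven beta-lactamase in HeLa cells exposed 18 h to titrated compounds (up to 92 uM), then CCF4 ratio read after 2 h at RT; Hill-fitted EC50, efficacy relative to 0.1 uM dexamethasone.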
# [6] = qHTS assay for small molecule antagonists of peroxisome proliferator-activated receptor delta signaling (AID 588535); details: HEK293T PPARd-UAS-bla, beta-lactamase FRET ratio, 18 h; 460 nm channel;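 note: cells co-treated with a PPAR-delta agonist as stimulator during compound exposure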
# Summary of the method: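 Cell-based beta-lactamase assay in antagonist mode: 4000 HEK293T PPAR-delta-UAS-bla cells per well, 5 hr preincubation then 18 hr compound incubation at 37 C. IC50 obtained by Hill equation fitting.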
# [7] = molecular target: Peroxisome proliferator-activated receptor gamma (Homo sapiens) (UniProt P37231); assay: qHTS assay for small molecule antagonists of peroxisome proliferator-activated receptor gamma signaling (AID 588537; active = well fitted inhibition curve with a large enough effect in the signal ratio, with a control signal flat, not every such curve was filed as active; the % refers to the signal ratio;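 note: reporter cells co-stimulated with 50 nM rosiglitazone agonist during compound treatment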)
# Summary of the method: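 Inhibitors of agonist-stimulated UAS-bla reporter activity were sought in HEK293 cells; rosiglitazone (50 nM) defined full signal and DMSO baseline. Curves fitted to Hill model gave IC50 and efficacy.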
# [8] = qHTS assay for small molecule agonists of the antioxidant response element (ARE) signaling pathway (AID 651741; active = well fitted activation curve with a large enough effect in the signal ratio; the % refers to the signal ratio)
# Summary of the method: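 Seeding 2,000 ARE-bla HepG2 cells per well preceded a 5 h incubation at 37 C/5% CO2 and a 16 h compound exposure at 37 C. Beta-lactamase reporter activity was then quantified by fluorescence after 2 h with LiveBLAzer B/G FRET substrate.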
# [9] = qHTS assay for small molecule activators of the nuclear factor-kappa B (NF-kB) signaling pathway (AID 651749; active = well fitted activation curve with a large enough effect in the signal ratio; the % refers to the signal ratio; note: potency is the fitted concentration of half-maximal effect); details: NF-kB-bla ME-180 cells, beta-lactamase FRET ratio, 16 h; activation: stronger effect = higher value
# Summary of the method: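 Stably transfected ME-180 line; NF-kB response element upstream of beta-lactamase. Treatment: compound or DMSO, 16 hr. Detection: fluorescent FRET substrate.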
# [10] = Cellular Toxicity (caspase-3) Renal Proximal Tubule (AID 667); details: renal proximal tubule cells; at 91.7 µM (top of the series), primary cells freshly taken from rat, solvent-only wells 0%, staurosporine 100% unless noted;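 note: cells exposed to compound for 16 hours at 37 °C before detection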
# Summary of the method: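 Luminescent caspase 3/7 signal from peptide-aminoluciferin cleavage measures apoptosis in freshly isolated rat kidney proximal tubule cells after 16 h compound exposure. Concentration-response data are normalized to DMSO and 10 uM staurosporine, and AC50 values come from Hill equation fits.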
# [11] = MultiTox-Fluor Cytotoxicity Assay - LYMP1-002 - Live Cells (AID 955)
# Summary of the method: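 Human lymphoblastoid LYMP1-002 cells, 2500/well in complete medium, rested 5 hr at 37 C, then exposed to compounds for 16 hr at 37 C. Live-cell protease cleavage of GF-AFC read by fluorescence (Ex/Em 405/510) after 60 min at room temperature; AC50 from Hill fits.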
# [12] = Cell Viability - LYMP2-004 (AID 966); note: nearly all actives have a fitted effect of over 65% in size
# Summary of the method: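 Human lymphoblastoid cells (2500/well) in complete medium were treated with compounds for 24 hr at 37 C, then intracellular ATP was measured by CellTiter-Glo luminescence. AC50 values came from Hill-equation fits of concentration-response data.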
# [13] = Cell Viability - LYMP2-021 (AID 974);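 note: compound exposure lasts 24 hours at 37 °C; nearly all actives have a fitted effect of over 55% in size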
# Summary of the method: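 Human lymphoblastoid cells (2500/well) were preincubated 5 hr at 37 C, then exposed to compounds for 24 hr at 37 C in complete medium. Intracellular ATP was read by CellTiter-Glo luminescence; AC50 came from Hill-equation fits of concentration-response data.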
# [14] = Cell Viability - LYMP2-002 (AID 977);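 note: compound exposure lasted 24 h at 37 °C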
# Summary of the method: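 Cytotoxicity is scored as concentration-dependent loss of cellular ATP in a human lymphoblastoid line after 24 hr compound treatment at 37 C. AC50 is obtained by modelling concentration-response data with the Hill equation.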
# [15] = molecular target: Peroxisome proliferator-activated receptor gamma (Homo sapiens) (UniProt P37231); assay: qHTS assay for small molecule agonists of peroxisome proliferator-activated receptor gamma signaling (AID 588536; active = well fitted curve in the direction sought with a large enough effect in the signal ratio, with a control signal flat, not every such curve was filed as active; the % refers to the signal ratio)
# Summary of the method: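 Ratiometric blue/green fluorescence (405 nm excitation; 460 and 530 nm emission) from CCF4-loaded HEK293 reporter cells serves as signal. Exposure to test compounds lasts 16 h at 37 C in medium containing 1% charcoal/dextran-treated serum.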
# [16] = molecular target: Retinoic acid receptor RXR-alpha (Homo sapiens) (UniProt P19793); assay: qHTS assay for small molecule agonists of retinoid X receptor alpha signaling (AID 588544; calls by dose curve)
# [17] = molecular target: Tumor necrosis factor (Homo sapiens) (UniProt P01375); assay: qHTS assay to identify small molecules that stimulate Tumor Necrosis Factor-alpha (TNF-alpha) secretion (AID 651757; active = well fitted curve in the direction sought with a large enough effect in the signal ratio; the % refers to the signal ratio)
# Summary of the method: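 THP-1 cells were exposed to compounds for 17 hrs at 37 C, after which secreted TNF-alpha was measured by homogeneous HTRF (TR-FRET) using cryptate- and XL665-labeled anti-TNF-alpha antibodies, read after 3 hr at room temperature.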
# [18] = molecular target: Bile acid receptor (Homo sapiens) (UniProt Q96RI1); assay: qHTS assay for small molecule antagonists of farnesoid X receptor signaling (AID 588526; calls by dose curve)
# Summary of the method: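 Beta-lactamase reporter antagonist mode: HEK293T FXR-UAS-bla cells, titrated compound, CDCA stimulation, 16 h 37 C, CCF4 dye 2 h RT. Data normalized to CDCA 50 uM and DMSO; Hill-fit IC50.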
# [19] = molecular target: Bile acid receptor (Homo sapiens) (UniProt Q96RI1); assay: qHTS assay for small molecule agonists of farnesoid X receptor signaling (AID 588527; calls by dose curve); details: HEK293T FXR-UAS-bla, beta-lactamase ratio, 16 h; stronger effect = higher value
# Summary of the method: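 Agonist-mode beta-lactamase reporter in GeneBLAzer FXR-UAS-bla HEK293T cells, titration up to 92 uM, 16 h exposure at 37 C, CCF4 fluorescence. Response scaled to DMSO (0%) and 100 uM chenodeoxycholic acid (100%), then Hill-fitted for EC50 and efficacy.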
# [20] = molecular target: Thyroid hormone receptor beta (Homo sapiens) (UniProt P10828); assay: qHTS assay for small molecule agonists of thyroid hormone receptor beta signaling (AID 588545; calls by dose curve)
# Summary of the method: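 Agonist activity was read as beta-lactamase CCF4 fluorescence (405 ex, 460/530 em), scaled between DMSO (0%) and 10 nM T3 (100%), then Hill-fitted for EC50 and efficacy. HEK 293 TR-UAS-bla cells in 2% charcoal/dextran FBS medium were exposed 18 h at 37 C.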
# Sequence of Thyroid hormone receptor beta (Homo sapiens) (P10828 whole entry, looked up): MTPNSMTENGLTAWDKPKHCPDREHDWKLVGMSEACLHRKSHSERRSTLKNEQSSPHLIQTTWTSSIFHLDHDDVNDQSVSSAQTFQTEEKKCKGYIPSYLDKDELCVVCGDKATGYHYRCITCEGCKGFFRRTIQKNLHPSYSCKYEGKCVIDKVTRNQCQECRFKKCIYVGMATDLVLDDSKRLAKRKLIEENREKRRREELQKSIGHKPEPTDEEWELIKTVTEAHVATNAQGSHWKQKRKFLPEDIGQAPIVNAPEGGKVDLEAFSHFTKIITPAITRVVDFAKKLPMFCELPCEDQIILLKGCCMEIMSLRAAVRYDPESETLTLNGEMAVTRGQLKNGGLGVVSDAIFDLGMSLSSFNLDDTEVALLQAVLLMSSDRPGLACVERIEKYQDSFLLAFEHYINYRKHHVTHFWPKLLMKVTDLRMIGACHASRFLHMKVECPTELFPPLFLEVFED
# Sequence of Tumor necrosis factor (Homo sapiens) (P01375 whole entry, looked up): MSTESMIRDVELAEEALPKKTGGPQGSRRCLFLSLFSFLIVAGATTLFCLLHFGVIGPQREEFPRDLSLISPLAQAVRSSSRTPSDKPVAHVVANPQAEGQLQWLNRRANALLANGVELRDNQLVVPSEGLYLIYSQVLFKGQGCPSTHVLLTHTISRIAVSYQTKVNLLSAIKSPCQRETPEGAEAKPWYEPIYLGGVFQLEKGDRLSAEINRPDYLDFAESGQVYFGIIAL
# Sequence of Glucocorticoid receptor (Homo sapiens) (P04150 whole entry, looked up): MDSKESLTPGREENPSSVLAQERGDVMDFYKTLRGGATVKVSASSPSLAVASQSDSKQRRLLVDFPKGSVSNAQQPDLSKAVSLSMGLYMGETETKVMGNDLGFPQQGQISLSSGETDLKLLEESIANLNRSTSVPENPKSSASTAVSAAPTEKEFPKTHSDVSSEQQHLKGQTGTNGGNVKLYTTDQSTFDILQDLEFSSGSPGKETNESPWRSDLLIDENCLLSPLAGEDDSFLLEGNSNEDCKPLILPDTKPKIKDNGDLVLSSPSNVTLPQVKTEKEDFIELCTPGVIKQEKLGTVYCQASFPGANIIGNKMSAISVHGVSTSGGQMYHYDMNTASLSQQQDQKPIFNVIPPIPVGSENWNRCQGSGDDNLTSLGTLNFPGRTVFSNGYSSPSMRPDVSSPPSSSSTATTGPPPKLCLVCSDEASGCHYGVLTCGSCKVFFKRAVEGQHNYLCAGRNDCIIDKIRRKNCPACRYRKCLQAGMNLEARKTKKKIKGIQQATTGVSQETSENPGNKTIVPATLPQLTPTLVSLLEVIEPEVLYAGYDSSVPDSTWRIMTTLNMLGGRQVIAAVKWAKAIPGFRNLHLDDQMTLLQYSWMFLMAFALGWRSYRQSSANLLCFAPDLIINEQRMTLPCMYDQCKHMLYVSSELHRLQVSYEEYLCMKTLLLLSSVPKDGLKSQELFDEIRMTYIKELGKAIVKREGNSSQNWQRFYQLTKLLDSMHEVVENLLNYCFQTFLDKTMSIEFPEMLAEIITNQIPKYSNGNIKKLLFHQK
# Sequence of Retinoic acid receptor RXR-alpha (Homo sapiens) (P19793 whole entry, looked up): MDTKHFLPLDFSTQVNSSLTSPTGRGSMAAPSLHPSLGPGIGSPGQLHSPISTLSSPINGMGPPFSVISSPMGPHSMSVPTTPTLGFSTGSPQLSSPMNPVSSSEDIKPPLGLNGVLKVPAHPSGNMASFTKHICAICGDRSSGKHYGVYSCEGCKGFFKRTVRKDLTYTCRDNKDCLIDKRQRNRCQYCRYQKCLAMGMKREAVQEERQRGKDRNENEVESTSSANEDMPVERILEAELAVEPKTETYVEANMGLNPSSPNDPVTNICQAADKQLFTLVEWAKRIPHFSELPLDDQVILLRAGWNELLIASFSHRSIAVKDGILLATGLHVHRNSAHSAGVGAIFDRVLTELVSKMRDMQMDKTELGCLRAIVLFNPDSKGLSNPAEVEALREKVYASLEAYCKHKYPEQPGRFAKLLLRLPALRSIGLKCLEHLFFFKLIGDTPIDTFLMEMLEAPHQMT
# Sequence of Bile acid receptor (Homo sapiens) (Q96RI1 whole entry, looked up): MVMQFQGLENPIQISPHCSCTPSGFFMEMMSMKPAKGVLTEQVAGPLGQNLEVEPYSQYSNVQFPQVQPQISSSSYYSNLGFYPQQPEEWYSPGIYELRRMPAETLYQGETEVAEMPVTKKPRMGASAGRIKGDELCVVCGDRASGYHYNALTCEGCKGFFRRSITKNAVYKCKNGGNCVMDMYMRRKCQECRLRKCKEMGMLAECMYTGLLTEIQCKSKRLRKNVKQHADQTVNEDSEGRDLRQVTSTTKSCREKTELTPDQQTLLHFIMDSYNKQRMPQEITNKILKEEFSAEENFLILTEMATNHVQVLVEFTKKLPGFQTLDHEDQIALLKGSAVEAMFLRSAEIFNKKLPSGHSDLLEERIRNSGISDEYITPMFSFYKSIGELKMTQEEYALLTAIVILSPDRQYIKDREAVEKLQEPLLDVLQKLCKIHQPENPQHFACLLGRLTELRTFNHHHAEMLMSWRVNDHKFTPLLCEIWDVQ
# Sequence of Peroxisome proliferator-activated receptor gamma (Homo sapiens) (P37231 whole entry, looked up): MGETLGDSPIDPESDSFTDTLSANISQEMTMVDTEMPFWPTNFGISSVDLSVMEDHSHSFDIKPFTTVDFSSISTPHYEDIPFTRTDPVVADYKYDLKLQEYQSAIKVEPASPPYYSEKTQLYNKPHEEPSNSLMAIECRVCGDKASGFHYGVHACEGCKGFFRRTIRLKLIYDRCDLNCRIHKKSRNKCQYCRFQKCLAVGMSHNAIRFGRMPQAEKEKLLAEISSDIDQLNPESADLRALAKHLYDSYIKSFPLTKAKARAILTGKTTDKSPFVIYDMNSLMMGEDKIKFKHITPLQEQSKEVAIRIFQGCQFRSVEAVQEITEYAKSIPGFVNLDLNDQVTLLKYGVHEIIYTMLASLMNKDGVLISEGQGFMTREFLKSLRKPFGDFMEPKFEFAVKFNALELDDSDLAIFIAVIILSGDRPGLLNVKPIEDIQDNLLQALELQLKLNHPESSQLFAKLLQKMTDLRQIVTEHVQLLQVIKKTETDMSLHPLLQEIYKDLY
smiles,measurement,setting,value
BrCCBr,outcome,[1],inactive
same,outcome,[2],inactive
same,Potency,[3],inactive
same,Potency,[4],inactive
same,activation,[5],2.21% (inactive) and 1.87% (inactive)
same,max response,[6],-6.18% and 14.8%
same,Potency,[7],inactive
same,Potency,[8],inactive
same,activation,[9],-0.199% (inactive) and 0.87% (inactive)
C=C(Cl)Cl,outcome,[2],inactive
same,caspase-3 activation,[10],1.42% (inactive)
same,outcome,[11],inactive
same,Potency,[12],inactive
same,Potency,[3],inactive
same,Potency,[13],inactive
same,Potency,[14],inactive
same,Potency,[4],inactive
same,max response,[6],-8.55%
same,outcome,[15],inactive
same,Potency,[7],inactive
same,Potency,[16],inactive
same,Potency,[8],inactive
same,outcome,[17],inactive
CCCCCCCC(=O)Cl,outcome,[1],inactive
same,outcome,[2],inactive
same,caspase-3 activation,[10],8.29% (inactive)
same,Potency,[12],inactive
same,Potency,[3],inactive
same,Potency,[14],inactive
same,outcome,[18],inactive
same,activation,[19],0.289% (inactive)
same,outcome,[20],inactive
same,activation,[9],-0.835% (inactive)
N#CCCCl,outcome,[2],inactive
same,caspase-3 activation,[10],-13% (inactive) and 8.86% (inactive)
same,Potency,[12],inactive
same,Potency,[3],inactive
same,Potency,[14],inactive
same,Potency,[4],inactive
same,activation,[5],-5% (inactive) and -0.386% (inactive)
same,outcome,[20],inactive
same,Potency,[8],inactive
same,activation,[9],-0.282% (inactive) and -0.0737% (inactive)
O=[N+]([O-])c1ccc(Cl)c(Cl)c1,outcome,[1],inactive
same,outcome,[2],inactive
same,caspase-3 activation,[10],4.74% [at 91.7 µM] (inactive)
same,outcome,[11],inactive
same,Potency,[12],inactive
same,Potency,[14],inactive
same,Potency,[4],inactive
same,outcome,[18],inactive
same,activation,[19],1.09% (inactive)
same,outcome,[15],inactive
same,Potency,[7],inactive
same,Potency,[16],inactive
same,outcome,[20],inactive
same,activation,[9],-0.387% (inactive)
CCN(CC)c1ccccc1,outcome,[1],inactive
same,outcome,[2],inactive
same,Potency,[3],inactive
same,Potency,[13],inactive
same,Potency,[14],inactive
same,outcome,[18],inactive
same,activation,[19],-2.77% (inactive)
same,activation,[5],-4.16% (inactive)
same,outcome,[15],inactive
same,Potency,[16],inactive
same,outcome,[20],inactive
same,Potency,[8],inactive
same,activation,[9],-0.976% (inactive)
same,outcome,[17],inactive
CCOP(=S)(OCC)SCSC(C)(C)C,outcome,[1],inactive
same,caspase-3 activation,[10],-0.898% (inactive)
same,max response,[6],18.1% and -40.8%
same,outcome,[15],inactive
same,Potency,[7],inactive
same,Potency,[16],inactive
same,outcome,[20],inactive
same,Potency,[8],inactive
C=CCOC(C)=O,outcome,[2],inactive
same,outcome,[11],inactive
same,Potency,[13],inactive
same,Potency,[14],inactive
same,outcome,[18],inactive
same,activation,[19],-1.61% (inactive)
same,outcome,[15],inactive
same,Potency,[16],inactive
same,Potency,[8],inactive
same,activation,[9],-0.256% (inactive)
same,outcome,[17],inactive
ClC(Cl)(Cl)c1ccccc1,outcome,[2],inactive
same,outcome,[11],inactive
same,Potency,[12],inactive
same,Potency,[3],inactive
same,Potency,[13],inactive
same,Potency,[14],inactive
same,Potency,[4],inactive
same,outcome,[18],inactive
same,activation,[19],-1.47% (inactive) and 0.945% (inactive)
same,activation,[5],-6.79% (inactive) and 7.81% (inactive)
same,max response,[6],32% and 10.5%
same,Potency,[16],inactive
same,outcome,[20],inactive
same,Potency,[8],inactive
same,outcome,[17],inactive
O=[N+]([O-])c1cccc2ccccc12,outcome,[1],inactive
same,outcome,[2],inactive
same,caspase-3 activation,[10],-1.57% (inactive)
same,outcome,[11],inactive
same,Potency,[13],inactive
same,max response,[6],-7.08% and 18.1%
same,Potency,[7],inactive
same,Potency,[16],inactive
same,activation,[9],-0.404% (inactive) and -0.717% (inactive)
C=CCOC(=O)c1ccccc1N,caspase-3 activation,[10],0.151% [at 91.7 µM] (inactive)
same,outcome,[11],inactive
same,Potency,[12],inactive
same,Potency,[13],inactive
same,max response,[6],8.66%
same,outcome,[15],inactive
same,Potency,[16],inactive
same,outcome,[20],inactive
same,outcome,[17],inactive
Clc1nc(Cl)nc(Nc2ccccc2Cl)n1,outcome,[1],inactive
same,caspase-3 activation,[10],-3.95% (inactive)
same,outcome,[11],inactive
same,Potency,[12],inactive
same,Potency,[3],inactive
same,Potency,[13],inactive
same,activation,[5],0.42% (inactive) and 30.1% (inactive)
same,outcome,[15],inactive
same,Potency,[7],inactive
same,outcome,[20],inactive
same,Potency,[9],25.1 µM (active)
same,activation,[9],0.657% (inactive)
same,outcome,[17],inactive
